From paper PMC11006913
Numbering of substitutions follows the chain as printed.

How the values were obtained:
Test in all cases: PBM; 200 nM protein, PBS
Details in all cases: dsDNA, one strand shown
[1] = biological target: T1, SIX6 (Homo sapiens, UniProt O95475 114-200, L167I)
T1 sequence: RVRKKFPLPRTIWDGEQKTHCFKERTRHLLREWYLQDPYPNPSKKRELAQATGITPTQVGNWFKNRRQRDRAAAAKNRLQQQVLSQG

[2] = biological target: T2, SIX6 (Homo sapiens, UniProt O95475 114-200, L143V)
T2 sequence: T1 sequence with L30V, I54L

[3] = biological target: T3, SIX6 (Homo sapiens, UniProt O95475 114-200, H141N)
T3 sequence: T1 sequence with H28N, I54L

[4] = biological target: T4, SIX6 (Homo sapiens, UniProt O95475 114-200, T165P)
T4 sequence: T1 sequence with T52P, I54L

[5] = biological target: T5, SIX6 (Homo sapiens, UniProt O95475 114-200, L167M)
T5 sequence: T1 sequence with I54M

[6] = biological target: T6, SIX6 (Homo sapiens, UniProt O95475 114-200, L143M)
T6 sequence: T1 sequence with L30M, I54L

[7] = biological target: T7, SIX6 (Homo sapiens, UniProt O95475 114-200, L143I)
T7 sequence: T1 sequence with L30I, I54L

[8] = biological target: T8, SIX6 (Homo sapiens, UniProt O95475 114-200, T165G)
T8 sequence: T1 sequence with T52G, I54L

[9] = biological target: T9, SIX6 (Homo sapiens, UniProt O95475 114-200, T139Q)
T9 sequence: T1 sequence with T26Q, I54L

[10] = biological target: T10, SIX6 (Homo sapiens, UniProt O95475 114-200, T165A)
T10 sequence: T1 sequence with T52A, I54L

[11] = biological target: T11, SIX6 (Homo sapiens, UniProt O95475 114-200, L167V)
T11 sequence: T1 sequence with I54V

[12] = biological target: T12, SIX6 (Homo sapiens, UniProt O95475 114-200)
T12 sequence: T1 sequence with I54L

[13] = biological target: T13, SIX6 (Homo sapiens, UniProt O95475 114-200, T165I)
T13 sequence: T1 sequence with T52I, I54L

| Sequence | binding signal [1] | binding signal [2] | binding signal [3] | binding signal [4] | binding signal [5] | binding signal [6] | binding signal [7] | binding signal [8] | binding signal [9] | binding signal [10] | binding signal [11] | binding signal [12] | binding signal [13] |
| --- | --- | --- | --- | --- | --- | --- | --- | --- | --- | --- | --- | --- | --- |
| GGTGATAC | 11.3 upbm affinity estimate (log intensity, higher = more binding, comparable within an allelic series) | 10.3 upbm affinity estimate (log intensity, higher = more binding, comparable within an allelic series) | 11.3 upbm affinity estimate (log intensity, higher = more binding, comparable within an allelic series) | 9.52 upbm affinity estimate (log intensity, higher = more binding, comparable within an allelic series) | 10.6 upbm affinity estimate (log intensity, higher = more binding, comparable within an allelic series) | 11 upbm affinity estimate (log intensity, higher = more binding, comparable within an allelic series) | 10.4 upbm affinity estimate (log intensity, higher = more binding, comparable within an allelic series) | 11.3 upbm affinity estimate (log intensity, higher = more binding, comparable within an allelic series) | 11.4 upbm affinity estimate (log intensity, higher = more binding, comparable within an allelic series) | 11.3 upbm affinity estimate (log intensity, higher = more binding, comparable within an allelic series) | 11 upbm affinity estimate (log intensity, higher = more binding, comparable within an allelic series) | 11 upbm affinity estimate (log intensity, higher = more binding, comparable within an allelic series) | 11 upbm affinity estimate (log intensity, higher = more binding, comparable within an allelic series) |
| GATACATA | 11.1 upbm affinity estimate (log intensity, higher = more binding, comparable within an allelic series) | 10.4 upbm affinity estimate (log intensity, higher = more binding, comparable within an allelic series) | 11 upbm affinity estimate (log intensity, higher = more binding, comparable within an allelic series) | 10 upbm affinity estimate (log intensity, higher = more binding, comparable within an allelic series) | 10.7 upbm affinity estimate (log intensity, higher = more binding, comparable within an allelic series) | 10.9 upbm affinity estimate (log intensity, higher = more binding, comparable within an allelic series) | 10.4 upbm affinity estimate (log intensity, higher = more binding, comparable within an allelic series) | 11 upbm affinity estimate (log intensity, higher = more binding, comparable within an allelic series) | 11.1 upbm affinity estimate (log intensity, higher = more binding, comparable within an allelic series) | 11 upbm affinity estimate (log intensity, higher = more binding, comparable within an allelic series) | 10.8 upbm affinity estimate (log intensity, higher = more binding, comparable within an allelic series) | 10.9 upbm affinity estimate (log intensity, higher = more binding, comparable within an allelic series) | 10.8 upbm affinity estimate (log intensity, higher = more binding, comparable within an allelic series) |
| AAGTATCT | 10.5 upbm affinity estimate (log intensity, higher = more binding, comparable within an allelic series) | – | 10.4 upbm affinity estimate (log intensity, higher = more binding, comparable within an allelic series) | – | 10.2 upbm affinity estimate (log intensity, higher = more binding, comparable within an allelic series) | 10.4 upbm affinity estimate (log intensity, higher = more binding, comparable within an allelic series) | 9.98 upbm affinity estimate (log intensity, higher = more binding, comparable within an allelic series) | 10.4 upbm affinity estimate (log intensity, higher = more binding, comparable within an allelic series) | 10.6 upbm affinity estimate (log intensity, higher = more binding, comparable within an allelic series) | 10.4 upbm affinity estimate (log intensity, higher = more binding, comparable within an allelic series) | 10.3 upbm affinity estimate (log intensity, higher = more binding, comparable within an allelic series) | 10.3 upbm affinity estimate (log intensity, higher = more binding, comparable within an allelic series) | 10.3 upbm affinity estimate (log intensity, higher = more binding, comparable within an allelic series) |
| CTGATATC | 11.1 upbm affinity estimate (log intensity, higher = more binding, comparable within an allelic series) | – | 11 upbm affinity estimate (log intensity, higher = more binding, comparable within an allelic series) | – | – | 10.9 upbm affinity estimate (log intensity, higher = more binding, comparable within an allelic series) | – | – | – | 11 upbm affinity estimate (log intensity, higher = more binding, comparable within an allelic series) | 10.9 upbm affinity estimate (log intensity, higher = more binding, comparable within an allelic series) | – | 10.9 upbm affinity estimate (log intensity, higher = more binding, comparable within an allelic series) |
| CGGATAAA | 10.4 upbm affinity estimate (log intensity, higher = more binding, comparable within an allelic series) | – | 10.3 upbm affinity estimate (log intensity, higher = more binding, comparable within an allelic series) | 9.86 upbm affinity estimate (log intensity, higher = more binding, comparable within an allelic series) | 10.4 upbm affinity estimate (log intensity, higher = more binding, comparable within an allelic series) | 10.5 upbm affinity estimate (log intensity, higher = more binding, comparable within an allelic series) | 10 upbm affinity estimate (log intensity, higher = more binding, comparable within an allelic series) | – | – | 10.3 upbm affinity estimate (log intensity, higher = more binding, comparable within an allelic series) | 10.2 upbm affinity estimate (log intensity, higher = more binding, comparable within an allelic series) | 10.4 upbm affinity estimate (log intensity, higher = more binding, comparable within an allelic series) | 10.3 upbm affinity estimate (log intensity, higher = more binding, comparable within an allelic series) |
| GATATACA | 11.1 upbm affinity estimate (log intensity, higher = more binding, comparable within an allelic series) | – | – | – | 10.9 upbm affinity estimate (log intensity, higher = more binding, comparable within an allelic series) | – | 10.4 upbm affinity estimate (log intensity, higher = more binding, comparable within an allelic series) | – | – | – | – | – | 10.9 upbm affinity estimate (log intensity, higher = more binding, comparable within an allelic series) |
| ACGGATAG | 10.1 upbm affinity estimate (log intensity, higher = more binding, comparable within an allelic series) | 9.74 upbm affinity estimate (log intensity, higher = more binding, comparable within an allelic series) | 10 upbm affinity estimate (log intensity, higher = more binding, comparable within an allelic series) | 9.43 upbm affinity estimate (log intensity, higher = more binding, comparable within an allelic series) | – | – | 9.74 upbm affinity estimate (log intensity, higher = more binding, comparable within an allelic series) | 10 upbm affinity estimate (log intensity, higher = more binding, comparable within an allelic series) | – | – | – | 10.2 upbm affinity estimate (log intensity, higher = more binding, comparable within an allelic series) | – |
| AGTATCAA | 11.1 upbm affinity estimate (log intensity, higher = more binding, comparable within an allelic series) | – | 11.1 upbm affinity estimate (log intensity, higher = more binding, comparable within an allelic series) | – | – | – | – | 11.1 upbm affinity estimate (log intensity, higher = more binding, comparable within an allelic series) | – | 11.1 upbm affinity estimate (log intensity, higher = more binding, comparable within an allelic series) | – | – | – |
| ATATCACG | 11.1 upbm affinity estimate (log intensity, higher = more binding, comparable within an allelic series) | – | 11.1 upbm affinity estimate (log intensity, higher = more binding, comparable within an allelic series) | – | – | – | – | – | – | 11 upbm affinity estimate (log intensity, higher = more binding, comparable within an allelic series) | – | – | 10.9 upbm affinity estimate (log intensity, higher = more binding, comparable within an allelic series) |
